Integrin act MD: integrin-mediated muscular dystrophy alleviation activation; alpha7betagal myoblasts, beta-gal FDG fluorescence, 48 h; Potency, µM (top dose mostly 38.3 µM), hits mostly activators; 350,000 compounds, 0.064% hits; AID 624291; also: nearly all actives have a fitted effect of over 60% in size
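alpha7betagal+/- myoblasts (passage 13, 250/well) treated 48 h at 37C with compounds at 1:260 dilution of DMSO stock. Lysed, then beta-galactosidase activity read as FDG fluorescence (ex 480/em 540) after 30 min, with pre-read for autofluorescence.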
DRD3 agonist: activates the human D3 dopamine receptor; max activation, %; 410,000 compounds, 0.58% hits; AID 652048; D3R DiscoveRx beta-arrestin cells, luminescence, 90 min; P35462; in the data active = max activation above about 30%
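Cells at 1500/well, incubated overnight, then treated with pinned compounds (dopamine as control) for 90 min at 37 degrees C. DiscoveRx reagent added for 30 - 60 minutes at room temperature; luminescence read.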
IDH1 R132H inh: blocks human mutant IDH1 R132H enzyme. O75874. Potency, µM (top dose mostly 76.6 µM), usual class: inhibitors. 390,000 compounds, 0.093% hits. IDH1-R132H enzyme, NADPH consumption, diaphorase/resazurin fluorescence; also: nearly all actives have a fitted effect of over 65% in size
Target sequence (O75874 whole entry R132H, stated change not applied): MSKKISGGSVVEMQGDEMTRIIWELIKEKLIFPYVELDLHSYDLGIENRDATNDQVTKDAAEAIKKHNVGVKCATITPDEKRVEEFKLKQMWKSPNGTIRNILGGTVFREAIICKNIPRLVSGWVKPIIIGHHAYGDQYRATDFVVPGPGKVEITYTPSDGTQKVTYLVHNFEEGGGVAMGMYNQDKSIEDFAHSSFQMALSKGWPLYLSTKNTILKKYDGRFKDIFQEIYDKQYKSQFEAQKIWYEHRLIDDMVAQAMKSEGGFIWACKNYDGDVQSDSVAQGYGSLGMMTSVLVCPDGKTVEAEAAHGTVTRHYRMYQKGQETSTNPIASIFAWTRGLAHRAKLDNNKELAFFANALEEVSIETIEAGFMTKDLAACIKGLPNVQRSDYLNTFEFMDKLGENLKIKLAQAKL
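IDH1-R132H (0.5 ug/mL) preincubated 30 min with compound, then NADPH (0.016 mM) and alpha-KG (2 mM) added; 80 min at RT, pH 7.5. Remaining NADPH coupled via diaphorase/resazurin to fluorescence (540/590 nm); concentration-response curves normalized to no-enzyme control.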
B2AR arrestin: agonists driving beta-arrestin recruitment to human beta2-adrenergic receptor. P07550. beta-arrestin recruitment to beta2AR, cell-based reporter. Potency, µM (titrated, usually from 46.1 µM), most hits filed as activators. 330,000 compounds, 0.02% hits. AID 492947; also: nearly all actives have a fitted effect of over 65% in size
DRD3 antagonist: D3 dopamine receptor (human) antagonism; P35462; max response, negative = inhibition, %; D3R cells, DiscoveRx beta-arrestin luminescence, antagonist mode; active compounds read low; 360,000 compounds, 2.5% hits; AID 652054; in the data active = max response below about -50%; inconclusive = no clear call, values can overlap the other calls
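Cells plated overnight at 1500 cells/well, then exposed to library compounds with dopamine controls for 90 minutes at 37 degrees C. DiscoveRx reagent added for 30–60 minutes at room temperature; luminescence read, quantitative HTS format.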
IDH1 autofl: counter-screen for mutant IDH1 inhibitors: fluorescence interference; Resorufin detection reagent fluorescence interference, cell-free; 750 tested, under 10 active; inhibition of signal, % at 51.2 µM; shares compounds with IDH1 R132H inh; AID 623980
IDH1 WT: selectivity of mutant IDH1 inhibitors: human wild-type IDH1; shares compounds with IDH1 R132H inh; WT IDH1 enzyme, NADPH diaphorase/resazurin fluorescence; Potency, µM (top dose mostly 115 µM), actives largely listed as inhibitors; 750 compounds, 9% hits; also: nearly all actives have a fitted effect of over 55% in size
Target sequence (O75874 whole entry, looked up): as the sequence (O75874 whole entry R132H, stated change not applied) above, with H132R counted along it
mIDH1 confirm: mutant IDH1 (human) inhibition, confirmed; shares compounds with IDH1 R132H inh; IDH1 R132H enzyme, NADPH diaphorase/resazurin fluorescence; Potency, µM (highest dose often 76.6 µM), actives largely listed as inhibitors; 750 compounds, 83% hits; AID 624002; also: nearly all actives have a fitted effect of over 50% in size
A number is an active result; – = inactive; ? = inconclusive; · = no result shown. Only some compounds are listed: those with a hit (about 2.9% of all), similar ones and a draw of the others. Unless noted, calls follow the shape of the dose curve; as a rule, active = well fitted curve in the direction sought with a large enough effect; inconclusive = small, poorly fitted or top-dose-only effect, or another doubt; inactive = no such curve, though single readings can be large; an effect the other way counts as inactive or inconclusive.

SMILES | Integrin act MD | DRD3 agonist | IDH1 R132H inh | B2AR arrestin | DRD3 antagonist | IDH1 autofl | IDH1 WT | mIDH1 confirm
COc1cc(C(=O)NCCN2CCN(C(=O)c3cc(OC)c(OC)c(OC)c3)CC2)cc(OC)c1OC | – | – | – | – | – | · | · | ·
COc1cc(CN2CCC(C(=O)N3CCN(c4ccccc4F)CC3)CC2)cc(OC)c1O | – | – | – | – | – | · | · | ·
CN(C)Cc1c(C(=O)N/N=C/c2ccccc2OCc2c(F)cccc2Cl)nnn1-c1nonc1N | – | – | 36.9µM | – | ? | – | – | 7.08µM
O=C(CN1CCCc2ccccc21)N1CCc2ccccc21 | – | – | – | – | – | · | · | ·
CC1CCc2c(sc3nc(C(C)(C)C)nc(N4CCN(C(=O)CCl)CC4)c23)C1 (configuration not stated) | – | – | 41.4µM | – | – | – | 44.7µM | 3.16µM
Cc1cc(C)c(C#N)c(SCc2[nH]nc3c2C(c2ccc(F)cc2)C(C#N)=C(N)O3)n1 (configuration not stated) | – | – | ? | – | ? | – | ? | 32µM
CC(C)(C)C1CCC(OCC(O)CN2CCN(Cc3ccccc3)CC2)CC1 (configuration not stated) | – | – | – | – | ? | · | · | ·
COc1cccc(C(CNC(=O)c2ccc(Cl)c(S(=O)(=O)N3CCCC3)c2)N(C)C)c1 (configuration not stated) | – | – | – | – | – | · | · | ·
COC(=O)c1sc(NC(=O)c2cc(-c3ccccc3)nc3ccccc23)c(C#N)c1C | – | – | – | – | – | · | · | ·
Cc1ccc(-c2ccc(/C=C3\C(=O)ON=C3c3ccccc3)o2)c([N+](=O)[O-])c1 | – | – | 52.1µM | – | – | – | 79.4µM | 35.5µM
Cc1ccc(C(C(=O)NC2CCCCC2)N(Cc2ccco2)C(=O)Cn2cnc3ccccc32)cc1 (configuration not stated) | – | – | 29µM | – | – | – | – | 13µM
CCCOC(=O)CSC1=C(C#N)C(c2ccccc2OC)C(C#N)C(=O)N1 (configuration not stated) | – | – | ? | – | ? | – | – | 45µM
Cc1cc(NC(=O)CCCC(=O)N(c2ccccc2)C(C(=O)NC2CCCCC2)c2cccs2)no1 (configuration not stated) | – | – | ? | – | – | – | – | 20µM
O=C1/C(=C/c2ccc(O)c(O)c2)SC(=S)N1Nc1ccccc1 | – | – | – | – | – | · | · | ·
Cc1cc(NC(=O)CCC(=O)N(c2ccccc2)C(C(=O)NC2CCCC2)c2ccccc2F)no1 (configuration not stated) | – | – | ? | – | – | – | – | 22.4µM
CC(C)(C)c1ccc(C2NC(=O)c3n[nH]c(-c4cccs4)c32)cc1 (configuration not stated) | · | – | ? | · | · | – | – | 39.8µM
COC(=O)c1c(NC(C)=O)sc(Cc2ccccc2)c1C | – | – | ? | – | – | – | – | 50.1µM
Cc1ccccc1C(C(=O)NCc1ccco1)N(CC1CCCO1)C(=O)Cn1nnc2ccccc21 (configuration not stated) | – | – | ? | – | – | – | – | 40µM
COc1cc(OC)cc(C(=O)Nn2cnnc2)c1 | – | – | – | – | – | · | · | ·
COc1ccc(-c2oc3cc(OC(C)=O)cc(OC(C)=O)c3c(=O)c2OC)cc1 | – | – | ? | · | – | – | – | 28.2µM
CCOC(=O)c1ccc(N2C(=O)c3[nH]nc(-c4ccccc4)c3C2c2cccs2)cc1 (configuration not stated) | · | – | ? | · | · | – | – | –
COc1ccc(Cl)cc1NC(=O)NC1CCCCC1 | – | – | – | – | – | · | · | ·
COc1ccc(NC(=O)Cn2c3ncccc3c(=O)n2-c2ccc(C)c(C)c2)c(OC)c1 | · | – | – | · | · | · | · | ·
O=c1c2ccccc2nc2n1CCC2 | – | – | 16.5µM | – | – | – | ? | –
CCCC(NC(=O)CCc1c(C)c2cc3c4c(oc3c(C)c2oc1=O)CCCC4)C(=O)O (configuration not stated) | – | – | 41µM | – | – | – | – | 28µM
SMILES | Integrin act MD | DRD3 agonist | IDH1 R132H inh | B2AR arrestin | DRD3 antagonist | IDH1 autofl | IDH1 WT | mIDH1 confirm
CCOC(=O)C1=C(O)/C(=C/c2ccc(OCC(=O)O)c(OCC)c2)SC1=Nc1ccc(OC)cc1 | – | – | 46.5µM | – | – | – | 50.1µM | ?
O=C1C(c2ccc(F)cc2)N(Cc2ccccc2Cl)C(=O)CN1C1CCCCC1 (configuration not stated) | · | – | – | · | · | · | · | ·
Cc1ccc(N2C(=O)c3n[nH]c(C)c3C2c2ccc(Cl)cc2)cc1 (configuration not stated) | · | – | ? | · | · | – | – | 45µM
COc1ccc(NC(=O)C2CCCN(C(=O)c3cnn(-c4ccccc4)c3-n3cccc3)C2)cc1 (configuration not stated) | · | – | – | · | · | · | · | ·
COc1ccc(N(C(=O)/C=C/C(=O)Nc2cc(C)on2)C(C(=O)NC2CCCC2)c2ccccc2C)cc1 (configuration not stated) | – | – | ? | – | – | – | – | 35.5µM
CCOC(=O)CSC1=C(C#N)C(c2ccccc2OCC)C(C#N)C(=O)N1 (configuration not stated) | – | – | 46µM | – | – | – | – | 50µM
Cc1cc(NC(=O)CCC(=O)N(c2ccccc2F)C(C(=O)NC2CCCC2)c2ccccc2)no1 (configuration not stated) | – | – | ? | – | – | – | – | 25.1µM
O=C(c1ccc(-c2ccccc2)cc1)c1ccc([N+](=O)[O-])cc1 | · | · | · | – | · | · | · | ·
CC(=O)Nc1ccc(OCC(O)Cn2c3ccccc3c3ccccc32)cc1 (configuration not stated) | – | – | – | – | – | · | · | ·
CC1(C(=O)Nc2ccc3c(c2)OCCO3)CCN1C(=O)C/C=C/c1ccccc1 (configuration not stated) | · | – | · | · | – | · | · | ·
C=CCSC1=N/C(=C\c2cc(OCC)c(OC(C)=O)c([N+](=O)[O-])c2)C(=O)S1 | – | – | ? | – | – | – | ? | 25µM
CC(C)Cn1c(=O)c2ccccc2n2c(CCC(=O)Nc3ccc(F)c(F)c3)nnc12 | · | – | – | · | · | · | · | ·
CC(C)=CCC/C(C)=C/CC/C(C)=C/CCC(=O)OC/C=C(\C)CCC=C(C)C | · | – | · | · | · | · | · | ·
